PubChem BioAssay AID1159580 (chemical genetic matrix, 2015)
Values joined by “and” are separate entries in the source; they are usually repeats but may differ in a detail not shown here. Equal entries are not always repeated. Screen size: about 5,500 compounds; about 2,000 (36%) were called active. Not shown: some 18% with an inconclusive outcome. Cut-off read from the data, not from the text of the source: active = normalized growth mostly below about 0.91 (no sharp cut-off); inconclusive = no clear call, values can overlap the other calls; inactive = mostly above about 0.92. Some of the results follow.

Assay: chemical genetic growth profiling, strain panel (AID 1159580);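 note: tested at 20 µM; growth read once vehicle control cultures reached saturation at 30 °C; 1 = growth at the plate median or of vehicle wells; lower values mean less growth of the strain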
Conditions: S. cerevisiae deletion strains, growth OD

Measured: normalized growth

O=C1O[C@H](C(O)CO)C(O)=C1O (some centres undefined)
inactive: locus YAL021C, strain ccr4, hits give low values 0.975 | locus YAL026C, strain drs2, hits give low values 0.974 | locus YAL030W, strain snc1, hits give low values 0.988 | locus YBL061C, strain skt5, hits give low values 0.984 | locus YBR009C, strain hhf1, hits give low values 0.992 | locus YBR021W, strain FUR4, hits give low values 0.976 | locus YBR023C, strain chs3, hits give low values 0.978 | locus YBR171W, strain sec66, hits give low values 0.983 | locus YBR229C, strain ROT2, hits give low values 0.991 | locus YBR231C, strain swc5, hits give low values 1.01 | locus YBR279W, strain paf1, hits give low values 0.986 | locus YCL011C, strain gbp2, hits give low values 0.989 | locus YCL016C, strain dcc1, hits give low values 0.986 | locus YCL029C, strain bik1, hits give low values 0.96 | locus YCL061C, strain MRC1, hits give low values 0.975 | locus YCL069W, strain vba3, hits give low values 0.997 | locus YCR088W, strain abp1, hits give low values 0.985 | locus YDL005C, strain med2, hits give low values 0.983 | locus YDL035C, strain GPR1, hits give low values 1.03 | locus YDL040C, strain nat1, hits give low values 0.987 | locus YDL074C, strain BRE1, hits give low values 0.997 | locus YDL101C, strain DUN1, hits give low values 0.993 | locus YDL185W, strain tfp1, hits give low values 0.973 | locus YDL192W, strain arf1, hits give low values 0.977 | locus YDR001C, strain nth1, hits give low values 0.99 | locus YDR069C, strain doa4, hits give low values 0.991 | locus YDR101C, strain arx1, hits give low values 0.954 | locus YDR137W, strain rgp1, hits give low values 0.971 | locus YDR159W, strain sac3, hits give low values 0.984 | locus YDR162C, strain NBP2, hits give low values 1.01 | locus YDR195W, strain ref2 0.991 | locus YDR297W, strain sur2, hits give low values 0.992 | locus YDR318W, strain mcm21, hits give low values 1 | locus YDR334W, strain swr1, hits give low values 0.979 | locus YDR335W, strain msn5, hits give low values 0.993 | locus YDR388W, hits give low values 0.977 | locus YDR392W, strain spt3, hits give low values 0.916 | locus YDR502C, strain sam2, hits give low values 0.996 | locus YEL003W, strain gim4, hits give low values 1 | locus YEL037C, strain rad23, hits give low values 0.988 | locus YEL061C, strain CIN8 (second series), hits give low values 0.989 | locus YEL061C, strain CIN8, hits give low values 1.02 | locus YER015W, strain faa2, hits give low values 0.971 | locus YER016W, strain bim1, hits give low values 0.997 | locus YER110C, hits give low values 0.974 | locus YER111C, strain swi4, hits give low values 0.983 | locus YER155C, strain BEM2 (second series), hits give low values 0.992 | locus YER155C, strain BEM2, hits give low values 0.976 | locus YER167W, strain BCK2, hits give low values 1 | locus YFR010W, strain ubp6, hits give low values 0.975 | locus YGL078C, strain dbp3, hits give low values 0.964 | locus YGL086W, strain mad1, hits give low values 0.957 | locus YGL167C, strain pmr1, hits give low values 0.984 | locus YGL173C, strain kem1, hits give low values 0.982 | locus YGL227W, strain vid30, hits give low values 0.992 | locus YGL240W, strain doc1, hits give low values 0.986 | locus YGL248W, strain PDE1, hits give low values 0.997 | locus YGL253W, strain hxk2, hits give low values 0.992 | locus YGR135W, strain pre9, hits give low values 1.01 | locus YGR229C, strain SMI1, hits give low values 1.01 | locus YGR252W, strain gcn5, hits give low values 1.06 | locus YHR013C, strain ard1, hits give low values 0.957 | locus YHR027C, strain rpn1, hits give low values 1.01 | locus YHR030C, strain SLT2, hits give low values 0.991 and 0.989 | locus YHR079C, strain IRE1 (second series), hits give low values 0.984 | locus YHR079C, strain IRE1, hits give low values 1 | locus YHR094C, strain hxt1, hits give low values 0.976 | locus YHR129C, strain ARP1, hits give low values 1 | locus YHR142W, strain chs7, hits give low values 0.979 | locus YHR200W, strain rpn10, hits give low values 0.982 | locus YIL066C, strain RNR3, hits give low values 0.987 | locus YIL073C, strain SPO22, hits give low values 0.997 | locus YIL125W, strain kgd1, hits give low values 0.967 | locus YIR030C, strain dcg1, hits give low values 0.978 | locus YJL092W, strain hpr5, hits give low values 0.988 | locus YJL095W, strain BCK1 (second series), hits give low values 0.991 | locus YJL095W, strain BCK1, hits give low values 1.02 and 0.983 | locus YJL115W, strain asf1, hits give low values 0.987 | locus YJL129C, strain trk1, hits give low values 0.992 | locus YJL134W, strain LCB3, hits give low values 0.987 | locus YJL154C, strain vps35, hits give low values 1 | locus YJL164C, strain tpk1, hits give low values 0.969 | locus YJL166W, strain qcr8, hits give low values 0.97 | locus YJL168C, strain set2, hits give low values 0.979 | locus YJL187C, strain SWE1 (second series), hits give low values 0.999 | locus YJL187C, strain SWE1, hits give low values 0.986 | locus YJR043C, strain POL32, hits give low values 0.999 | locus YJR066W, strain TOR1, hits give low values 0.943 | locus YKL009W, strain mrt4, hits give low values 1.01 | locus YKL068W, hits give low values 0.992 | locus YKL085W, strain MDH1 (second series), hits give low values 0.992 | locus YKL085W, strain MDH1, hits give low values 0.992 | locus YKL160W, strain elf1, hits give low values 0.971 | locus YKR001C, strain vps1, hits give low values 0.949 | locus YKR026C, strain gcn3, hits give low values 0.99 | locus YKR091W, strain srl3, hits give low values 0.986 | locus YLL001W, strain dnm1, hits give low values 0.987 | locus YLL026W, hits give low values 0.998 | locus YLL041C, strain sdh2, hits give low values 0.988 | locus YLR027C, strain aat2, hits give low values 0.99 | locus YLR039C, strain RIC1, hits give low values 1.03 | locus YLR058C, strain SHM2, hits give low values 1.01 | locus YLR102C, strain apc9, hits give low values 0.98 | locus YLR113W, strain HOG1, hits give low values 0.974 | locus YLR221C, strain rsa3, hits give low values 0.975 | locus YLR258W, strain gsy2, hits give low values 0.99 | locus YLR262C, strain YPT6 (second series), hits give low values 0.952 | locus YLR262C, strain YPT6, hits give low values 1.04 | locus YLR268W, strain sec22, hits give low values 0.933 | locus YLR320W, strain mms22, hits give low values 0.975 | locus YLR330W, strain CHS5, hits give low values 0.99 | locus YLR342W, strain FKS1 (second series), hits give low values 0.989 | locus YLR342W, strain FKS1, hits give low values 0.98 | locus YLR357W, strain rsc2, hits give low values 0.952 | locus YLR370C, strain arc18, hits give low values 0.986 | locus YLR371W, strain rom2, hits give low values 0.959 | locus YLR384C, strain iki3, hits give low values 0.971 | locus YLR418C, strain cdc73, hits give low values 1.02 | locus YML016C, strain PPZ1, hits give low values 0.958 | locus YML032C, strain rad52, hits give low values 1.02 | locus YML120C, strain ndi1, hits give low values 0.978 | locus YML124C, strain tub3, hits give low values 0.972 | locus YMR058W, strain fet3, hits give low values 0.99 | locus YMR078C, strain ctf18, hits give low values 0.961 | locus YMR125W, strain sto1, hits give low values 0.979 | locus YMR129W, hits give low values 0.996 | locus YMR205C, strain PFK2, hits give low values 0.963 | locus YMR223W, strain ubp8, hits give low values 0.982 | locus YMR231W, strain pep5, hits give low values 0.986 | locus YMR307W, strain GAS1, hits give low values 1.01 | locus YNL067W, strain RPL9B, hits give low values 1 | locus YNL071W, strain lat1, hits give low values 0.986 | locus YNL128W, strain TEP1, hits give low values 0.988 | locus YNL183C, strain NPR1, hits give low values 0.932 | locus YNL209W, strain ssb2, hits give low values 0.998 | locus YNL233W, strain BNI4, hits give low values 0.993 | locus YNL248C, strain rpa49, hits give low values 0.983 | locus YNL250W, strain rad50, hits give low values 0.962 | locus YNL271C, strain bni1, hits give low values 0.966 | locus YNL298W, strain CLA4, hits give low values 0.979 | locus YNL307C, strain MCK1, hits give low values 0.965 | locus YNL322C, strain KRE1 (second series), hits give low values 0.984 | locus YNL322C, strain KRE1, hits give low values 0.995 | locus YNR049C, strain mso1, hits give low values 0.986 | locus YNR052C, strain pop2, hits give low values 0.985 | locus YOL006C, strain TOP1, hits give low values 0.979 | locus YOL012C, strain htz1 1.07 | locus YOL147C, strain pex11, hits give low values 0.982 | locus YOR001W, strain rrp6, hits give low values 0.989 | locus YOR061W, strain CKA2, hits give low values 0.992 | locus YOR069W, strain VPS5, hits give low values 0.991 | locus YOR070C, strain gyp1, hits give low values 0.989 | locus YOR080W, strain dia2, hits give low values 0.981 | locus YOR083W, strain WHI5, hits give low values 0.973 | locus YOR106W, strain vam3, hits give low values 0.962 | locus YOR136W, strain idh2, hits give low values 0.96 | locus YOR144C, strain elg1, hits give low values 0.974 | locus YOR184W, strain ser1, hits give low values 0.991 | locus YOR231W, strain MKK1, hits give low values 0.965 | locus YOR265W, strain rbl2, hits give low values 0.984 | locus YOR270C, strain vph1, hits give low values 0.987 | locus YOR290C, strain snf2, hits give low values 0.953 | locus YOR316C, strain cot1, hits give low values 0.976 | locus YPL051W, strain arl3, hits give low values 0.977 | locus YPL078C, strain atp4, hits give low values 0.979 | locus YPL106C, strain sse1, hits give low values 0.93 | locus YPL240C, strain hsp82, hits give low values 0.995 | locus YPL241C, strain CIN2, hits give low values 0.993 | locus YPL256C, strain CLN2, hits give low values 1 | locus YPR119W, strain clb2, hits give low values 0.976 | locus YPR141C, strain kar3, hits give low values 0.973 | locus YPR163C, strain tif3, hits give low values 0.975 | locus YPR167C, strain met16, hits give low values 0.998 | strain wtn01, hits give low values 0.932
